Drawing on PubChem BioAssay (NCATS), this text covers outcome for 40 compounds.

Records with an inconclusive call do not appear. Activity calls are given as the source filed them. Calls come from the whole dose curve; as a rule, active = well fitted inhibition curve with a large enough effect; inconclusive = small, poorly fitted or top-dose-only effect; inactive = flat fitted curve, though single readings scatter.

This experiment relates to astro (control astrocytes). Kind of experiment: Drug repurposing screens with cells derived from glioblastoma tumor samples (AID 1345199). Note: nearly all actives have a fitted effect of over 40% in size. The following applies: viability, ATP luminescence, 48 h; series mostly up to 45.9 µM. On the procedure:
CD133+ cells were isolated from GBM patient biopsies and cultured as neurospheres. Neurospheres from four patients were used to screen the NCATS pharmaceutical collection (NPC) library of approved drugs and bioactive compounds. […] The neurospheres were incubated with drugs for 48 hours in 1536-well format, then assayed with an ATP content cell viability assay. […] These hits were cherry picked to confirm activity in the four original GBM lines screened plus three other slower growing GMB lines (unable to yield enough cells for a full primary screen). Variable activities of the confirmed primary hits in the different GBM patient lines were observed. The patient line 206 responded to the greatest number of compounds and line 923 responded to the least amount of active compounds.
As to `O=C(CN1CCNCC1)NC1CCCCC1`, the compound was classed as inactive.

Regarding `NC(=O)c1ccc([N+](=O)[O-])cc1Cl`, the compound was called inactive.

Turning to `CN1C(=O)CC(c2ccccc2)C1=O` (stereo not given), the call was inactive.

Turning to `Cc1ccsc1C(=CCCN1CCC[C@@H](C(=O)O)C1)c1sccc1C`, the compound was called inactive.

Regarding `CCOC(=O)OC(C)OC(=O)[C@@H]1N2C(=O)[C@@H](NC(=O)[C@H](N)c3ccccc3)[C@H]2SC1(C)C` (stereo not given in full), the compound was classed as inactive.

Consider `CNCc1ccccc1`, for which the outcome was inactive.

As to `CC(=O)OCC(=O)[C@@]1(O)CC[C@H]2[C@@H]3CCC4=CC(=O)C=C[C@]4(C)[C@@]3(F)[C@@H](O)C[C@@]21C`, the call was inactive.

Regarding `C[C@@H](N)C(=O)O`, the compound was classed as inactive.

On to `Nc1ccc(S(=O)(=O)c2ccc(N)cc2)cc1`, for which the outcome was inactive.

In the case of `O=C(O)Cc1cn(-c2ccccc2)nc1-c1ccc(Cl)cc1`, the compound was called inactive.

Turning to `CCOC(=O)[C@H](CCc1ccccc1)N[C@@H](C)C(=O)N1Cc2cc(OC)c(OC)cc2C[C@H]1C(=O)O`, the compound was classed as inactive.

Take `CC[N+](CC)(CC(=O)Nc1c(C)cccc1C)Cc1ccccc1`: the result was inactive.

Turning to `C[N+](C)(C)CC[N+]1(C)Cc2c(Cl)c(Cl)c(Cl)c(Cl)c2C1`, the call was inactive.

As for `CC(=O)Nc1ccc(OCCOCCOc2ccc(NC(C)=O)cc2)cc1`, the compound was classed as inactive.

Regarding `NS(=O)(=O)c1ccc(C(=O)O)cc1`, the compound was called inactive.

Take `CC[N+](C)(CC)CCOC(=O)C1c2ccccc2Oc2ccccc21`: the result was inactive.

Turning to `CC(O)CCCCn1c(=O)c2c(ncn2C)n(C)c1=O` (stereo not given), the outcome was inactive.

On to `Cc1cc(C)c(NC(=O)CN(CC(=O)O)CC(=O)O)c(C)c1Br`, for which the result was inactive.

As for `CC(=O)[C@@]1(O)CC[C@H]2[C@@H]3C[C@H](C)C4=CC(=O)C=C[C@]4(C)[C@@]3(F)[C@@H](O)C[C@@]21C`, the result was inactive.

For the compound `CC1(C)S[C@@H]2[C@H](NC(=O)C(C(=O)O)c3ccccc3)C(=O)N2[C@H]1C(=O)O` (stereo not given in full), the compound was called inactive.

Turning to `CN1C(C)(C)CCCC1(C)C`, the outcome was inactive.

`COc1ccc(O)cc1`: the result was inactive.

For the compound `O=C(O)[C@@H]1[C@H]2C[C@H]3c4[nH]c5ccccc5c4CCN3C[C@@H]2CC[C@@H]1O`, the call was inactive.

Take `C[C@]1(Cn2ccnn2)[C@H](C(=O)O)N2C(=O)C[C@H]2S1(=O)=O`: the compound was classed as inactive.

Take `COc1ccccc1OCC(O)CO` (stereo not given): the call was inactive.

Turning to `CCN(CC)C(=O)c1cccc(C)c1`, the compound was called inactive.

For the compound `Cc1ccccc1N=Nc1ccc(N=Nc2c(O)ccc3ccccc23)c(C)c1`, the compound was classed as inactive.

Consider `CC(C(=O)O)c1ccc2c(c1)Cc1cccnc1O2` (stereo not given), for which the call was inactive.

In the case of `CO[C@@]1(NC(=O)C(C(=O)O)c2ccc(O)cc2)C(=O)N2C(C(=O)O)=C(CSc3nnnn3C)CO[C@@H]21` (stereo not given in full), the result was inactive.

As for `C/C=C1\[C@H]2C=C(C)C[C@]1(N)c1ccc(=O)[nH]c1C2`, the result was inactive.

Consider `CCCOC(=O)c1ccc(N)cc1`, for which the compound was called inactive.

Regarding `NCc1ccc(S(N)(=O)=O)cc1`, the outcome was inactive.

Consider `O=C(/C=C/c1ccccc1)OCc1ccccc1`, for which the call was inactive.

Consider `CN1CC(=O)NC1=N`, for which the compound was called inactive.

For the compound `CC1(c2ccccc2)OC(C(=O)O)=CC1=O` (stereo not given), the result was inactive.

On to `CC(=O)NCc1c(I)c(NC(C)=O)c(I)c(C(=O)O)c1I`, for which the outcome was inactive.

For the compound `Cc1cc(-n2nc3ccc(Cl)cc3n2)c(O)c(C(C)(C)C)c1`, the compound was called inactive.

With `C[C@@H]1CCC[C@H](C)N1`, the compound was classed as inactive.

In the case of `CCN[C@H]1CN(CCCOC)S(=O)(=O)c2sc(S(N)(=O)=O)cc21`, the result was inactive.

`CN(C(=O)c1c(O)c2ccccc2n(C)c1=O)c1ccccc1`: the compound was called inactive.
